# According to PubChem BioAssay (Tox21):
# Inconclusive results are not listed. Unmarked numbers belong to inactive results. Calls follow the shape of the dose curve; as a rule, active = well fitted inhibition curve with a large enough effect in the repeat runs; inconclusive = weak or mixed curves; inactive = no such curve, though single readings can be large or run the other way.
# Target: Cytochrome P450 3A4 (Homo sapiens) (UniProt P08684)
# Experiment: Cytochrome P450 Family 3 Subfamily A Member 4 (CYP3A4) small molecule antagonists: luciferase reporter qHTS assay (AID 1671201); also: nearly all actives have a fitted effect of over 50% in size
# Details: P450-Glo CYP3A4 enzyme, luciferin luminescence, 1 h; series mostly up to 115 µM; activity change, negative = inhibition: at the top concentration
# In short: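 P450-Glo CYP3A4 system with proluciferin substrate; compounds preincubated 10 min RT with enzyme-substrate mix, then NADPH regeneration added for 1 h RT. Detection reagent 20 min, luminescence read as relative luminescence units.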
# % is scaled to controls: 0 for no effect and ±100 for the full control effect.
# Chain of Cytochrome P450 3A4 (Homo sapiens) (P08684 whole entry, looked up): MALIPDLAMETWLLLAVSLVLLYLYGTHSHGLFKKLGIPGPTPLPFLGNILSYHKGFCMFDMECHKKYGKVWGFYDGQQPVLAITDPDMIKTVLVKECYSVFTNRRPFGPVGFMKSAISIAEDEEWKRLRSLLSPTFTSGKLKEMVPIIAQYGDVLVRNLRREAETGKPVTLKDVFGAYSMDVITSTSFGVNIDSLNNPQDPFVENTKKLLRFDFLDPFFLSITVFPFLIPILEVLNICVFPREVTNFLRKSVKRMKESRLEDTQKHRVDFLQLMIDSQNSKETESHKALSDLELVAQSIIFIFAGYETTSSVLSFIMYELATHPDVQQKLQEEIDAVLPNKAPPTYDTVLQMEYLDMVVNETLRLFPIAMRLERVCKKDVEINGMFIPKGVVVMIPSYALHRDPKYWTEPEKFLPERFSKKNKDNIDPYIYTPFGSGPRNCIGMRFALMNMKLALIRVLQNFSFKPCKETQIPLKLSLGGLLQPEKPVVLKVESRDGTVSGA
row,Structure (SMILES),"activity change, negative = inhibition"
1,CCOC(=O)c1ccc(N(C)C)cc1,42%
2,C[Si](C)(C)O[Si](O)(O)O,18.7%
3,CCC(C)SSC(C)CC (centres undefined),2.07%
4,CC(C)(C)OC=O,27.4%
5,CCNC(=O)C(C)OC(=O)Nc1ccccc1 (centres undefined),-7.09%
6,C=CCN(CC=C)CC=C,4.72%
7,Cc1cc(=O)oc2cc(O[C@@H]3SC[C@@H](O)[C@H](O)[C@H]3O)ccc12,3.15% [at 52.9 µM]
8,COc1ccccc1N1CCN(CC(O)COc2cc(OC)c(OC)c(OC)c2)CC1 (centres undefined),-12% [at 52.9 µM]
9,COC(=O)N/N=C/c1c[n+]([O-])c2ccccc2[n+]1[O-],2.21% [at 52.9 µM]
10,COC(=O)c1cc(Cl)c(NC(C)=O)cc1OC,2.45% [at 52.9 µM]
11,CC(=O)Nc1ccc(OCCOCCOc2ccc(NC(C)=O)cc2)cc1,-23.3% [at 52.9 µM]
12,CC(O)CCCCn1c(=O)c2c(ncn2C)n(C)c1=O (centres undefined),7.6% [at 52.9 µM]
13,O=Cc1ccc(C(=O)O)cc1,17.3%
14,O=S(=O)(O)c1cc(I)c(O)c2ncccc12,5.81% [at 52.9 µM]
15,C=CC(=O)CC,0.0759%
16,CCN1CCN(C(=O)N[C@@H](C(=O)N[C@@H]2C(=O)N3[C@@H]2SC(C)(C)[C@H]3C(=O)O)c2ccccc2)C(=O)C1=O,-5.66% [at 52.9 µM]
17,COc1ccc2cc(CCC(C)=O)ccc2c1,-0.363% [at 52.9 µM]
18,c1coc(Cn2cccc2)c1,-22.3%
19,CCC(C)c1nccnc1OC (centres undefined),1.81%
20,Cc1ccc(OC(=O)CC(C)C)cc1,8.39%
21,O=CN1CCCCC1,1.18%
22,CC(=O)c1ccc(O)c(C(N)=O)c1,5.58% [at 52.9 µM]
23,c1cc2ccc3ccc4ccc5cccc6c(c1)c2c3c4c56,-22.2% [at 4.07 µM]
24,O=C(O)/C=C(\CC(=O)O)C(=O)O,12.2% [at 52.9 µM]
